Reference: PubChem BioAssay (NCATS)
Results filed as inconclusive are left out. Active and inactive are the calls of the source. Calls follow the shape of the dose curve; as a rule, active = well fitted curve in the direction sought with a large enough effect; inconclusive = small, poorly fitted or top-dose-only effect, or another doubt; inactive = no such curve, though single readings can be large; an effect the other way counts as inactive or inconclusive.

Test: qHTS of pediatric cancer cell lines to identify multiple opportunities for drug repurposing: Primary screen for RD cells (AID 1347104);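 also: plate controls were DMSO for no effect and bortezomib for full effect; nearly all actives have a fitted effect of over 55% in size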
Settings: RD rhabdomyosarcoma viability, CellTiter-Glo luminescence, 48 h; series mostly up to 46 µM; activity change, negative = cytotoxic: at the top concentration
How it was run: (§1)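 Readout: CellTiter-Glo luminescence, 48 h treatment. Controls DMSO (neutral) and bortezomib 2.3 µM final (positive). Potency and efficacy taken from primary-screen concentration-response curves.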

Compound	activity change, negative = cytotoxic
CC1(C)OC(=O)NC1=O	16.1% (inactive)
CCOc1ccc2ccccc2c1C(=O)N[C@@H]1C(=O)N2[C@@H]1SC(C)(C)[C@@H]2C(=O)O	15.2% (inactive)
CC1CC(OC(=O)C(O)c2ccccc2)CC(C)(C)N1C (stereo not given)	7.95% (inactive)
OCC(CO)N[C@H]1C[C@](O)(CO)[C@@H](O)[C@H](O)[C@H]1O	4.97% (inactive)
CCn1cc(C(=O)O)c(=O)c2cnc(N3CCNCC3)nc21	7.94% (inactive)
CC1(C)CO[C@@H](CC(=O)O)CN1	11.1% (inactive)
C[C@@H]1CC[C@@]2(OC1)O[C@H]1C[C@H]3[C@@H]4CC[C@H]5C[C@@H](O)CC[C@]5(C)[C@H]4CC(=O)[C@]3(C)[C@H]1[C@@H]2C	12.6% [at 4.84 µM] (inactive)
Cc1ccc(C(C)C)cc2c(C)ccc1-2	10.2% (inactive)
Cc1cc(O)cc2c1O[C@](C)(CCC[C@H](C)CCC[C@H](C)CCCC(C)C)CC2	21.5% (inactive)
COc1ccc(S(=O)(=O)Nc2nnc(CC(C)C)s2)cc1	-2.55% (inactive)
CC(=O)CCC(=O)O	13.5% (inactive)
CN(C)CC[C@@H](c1ccc(Cl)cc1)c1ccccn1	6.49% (inactive)
Nc1nc2c(ncn2CCC(CO)CO)c(=O)[nH]1	4.44% (inactive)
N[C@H]1C(O)O[C@H](CO)[C@@H](O)[C@@H]1O (stereo not given in full)	-4.25% (inactive)
C[C@@H](O)[C@H](N)C(=O)O	17% [at 16.1 µM] (inactive)
CC1(C)[C@@H]2CC[C@@]1(C)C(=O)C2	14.6% (inactive)
C[C@@H]1CCN(C(=O)[C@H](CCCN=C(N)N)NS(=O)(=O)c2cccc3c2NC[C@H](C)C3)[C@@H](C(=O)O)C1	14.3% (inactive)
Oc1cccc(O)c1	12.6% (inactive)
NCCNCCNCCNCCN	-3.51% [at 9.22 µM] (inactive)
C[C@H](N)[C@H](O)c1cccc(O)c1	9.78% (inactive)
O=C(Oc1ccccc1C(=O)O)c1ccccc1O	8.19% (inactive)
Nc1ccc(S(=O)(=O)NC(=O)c2ccccc2)cc1	0.72% (inactive)
Cc1cc2nc3c(=O)[nH]c(=O)nc-3n(C[C@H](O)[C@H](O)[C@H](O)CO)c2cc1C	9.64% [at 16.1 µM] (inactive)
O=C1O[C@H]([C@@H](O)CO)C(O)=C1O	16.4% (inactive)

Test: qHTS of pediatric cancer cell lines to identify multiple opportunities for drug repurposing: Primary screen for MG 63 (6-TG R) cells (AID 1347105); also: % is scaled to controls: 0 for no effect and ±100 for the full control effect; nearly all actives have a fitted effect of over 50% in size
Settings: MG 63 (6-TG R) viability, CellTiter-Glo, 48 h; series mostly up to 46 µM; activity change, negative = cytotoxic: at the top concentration
How it was run: as §1

Compound	activity change, negative = cytotoxic
C=CCn1c(=O)n([C@@H]2O[C@H](CO)[C@@H](O)[C@H]2O)c2nc(N)[nH]c(=O)c21	-3.13% (inactive)
O=C1c2c(O)cccc2Cc2cccc(O)c21	-19.3% (inactive)
CC1(C)OC(=O)NC1=O	-13.5% (inactive)
CCOc1ccc2ccccc2c1C(=O)N[C@@H]1C(=O)N2[C@@H]1SC(C)(C)[C@@H]2C(=O)O	-15.3% (inactive)
CC1CC(OC(=O)C(O)c2ccccc2)CC(C)(C)N1C (stereo not given)	-16.6% (inactive)
OCC(CO)N[C@H]1C[C@](O)(CO)[C@@H](O)[C@H](O)[C@H]1O	-18.9% (inactive)
CCn1cc(C(=O)O)c(=O)c2cnc(N3CCNCC3)nc21	-16.7% (inactive)
CC1(C)CO[C@@H](CC(=O)O)CN1	-13.3% (inactive)
CCCCC(CC)COC(=O)c1ccccc1O (stereo not given)	-8.11% (inactive)
CCN(CC)C(=O)Nc1ccc(OCC(O)CNC(C)(C)C)c(C(C)=O)c1 (stereo not given)	12% (inactive)
C[C@@H]1CC[C@@]2(OC1)O[C@H]1C[C@H]3[C@@H]4CC[C@H]5C[C@@H](O)CC[C@]5(C)[C@H]4CC(=O)[C@]3(C)[C@H]1[C@@H]2C	-5.19% [at 4.84 µM] (inactive)
C[C@@H]1CN(c2c(F)c(F)c3c(=O)c(C(=O)O)cn(C4CC4)c3c2F)C[C@H](C)N1	55.6% [at 16.1 µM] (inactive)
Cc1ccc(C(C)C)cc2c(C)ccc1-2	3.03% (inactive)
Cc1cc(O)cc2c1O[C@](C)(CCC[C@H](C)CCC[C@H](C)CCCC(C)C)CC2	-3.02% (inactive)
COc1ccc(S(=O)(=O)Nc2nnc(CC(C)C)s2)cc1	-15% (inactive)
CCCCN1CCCC[C@H]1C(=O)Nc1c(C)cccc1C	-21.8% (inactive)

Compound	activity change, negative = cytotoxic
CC(=O)CCC(=O)O	0.533% (inactive)
CN(C)CC[C@@H](c1ccc(Cl)cc1)c1ccccn1	-10.3% (inactive)
NC(=O)NC(=O)Cc1ccccc1	-19.7% (inactive)
CC1=C(C/C=C(\C)CCC[C@H](C)CCC[C@H](C)CCCC(C)C)C(=O)c2ccccc2C1=O	-3.5% (inactive)
Nc1nc2c(ncn2CCC(CO)CO)c(=O)[nH]1	-6.96% (inactive)
N[C@H]1C(O)O[C@H](CO)[C@@H](O)[C@@H]1O (stereo not given in full)	-21.4% (inactive)
C[C@@H](O)[C@H](N)C(=O)O	-20.2% [at 16.1 µM] (inactive)
CC1(C)[C@@H]2CC[C@@]1(C)C(=O)C2	-15.9% (inactive)
C[C@@H]1CCN(C(=O)[C@H](CCCN=C(N)N)NS(=O)(=O)c2cccc3c2NC[C@H](C)C3)[C@@H](C(=O)O)C1	-5.53% (inactive)
Nc1ccc(S(=O)(=O)Nc2ccccc2)cc1	-14.6% (inactive)
Oc1cccc(O)c1	-0.879% (inactive)
C[C@H](N)[C@H](O)c1cccc(O)c1	-2.31% (inactive)
O=C(Oc1ccccc1C(=O)O)c1ccccc1O	-3.34% (inactive)
Nc1ccc(S(=O)(=O)NC(=O)c2ccccc2)cc1	-18.2% (inactive)
Cc1cc2nc3c(=O)[nH]c(=O)nc-3n(C[C@H](O)[C@H](O)[C@H](O)CO)c2cc1C	-9.03% [at 16.1 µM] (inactive)
O=C1O[C@H]([C@@H](O)CO)C(O)=C1O	-1.63% (inactive)

Test: qHTS of pediatric cancer cell lines to identify multiple opportunities for drug repurposing: Primary screen for control Hh wild type fibroblast cells (AID 1347106);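 also: % is scaled to controls: 0 for no effect and ±100 for the full control effect; a drop in luminescence marks cytotoxicity and a rise apparent proliferation; nearly all actives have a fitted effect of over 55% in size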
Settings: Hh wild-type fibroblast viability, CellTiter-Glo luminescence, 48 h; series mostly up to 46 µM; activity change, negative = cytotoxic: at the top concentration
How it was run: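 Cells (500-1,000/well) in growth media were settled 5 h at 37 degrees C, then given compounds for 48 h. Viability was read as CellTiter-Glo luminescence. Primary runs used MIPE at 11 points (0.78 nM-46 µM) and NPC at 8 points (0.59 nM-46 µM); follow-ups used 11 points.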

Compound	activity change, negative = cytotoxic
C=CCn1c(=O)n([C@@H]2O[C@H](CO)[C@@H](O)[C@H]2O)c2nc(N)[nH]c(=O)c21	13.4% (inactive)
O=C1c2c(O)cccc2Cc2cccc(O)c21	-0.58% (inactive)
CC1(C)OC(=O)NC1=O	2.82% (inactive)
CCOc1ccc2ccccc2c1C(=O)N[C@@H]1C(=O)N2[C@@H]1SC(C)(C)[C@@H]2C(=O)O	10.5% (inactive)
CC1CC(OC(=O)C(O)c2ccccc2)CC(C)(C)N1C (stereo not given)	7.29% (inactive)
OCC(CO)N[C@H]1C[C@](O)(CO)[C@@H](O)[C@H](O)[C@H]1O	-0.463% (inactive)
CCn1cc(C(=O)O)c(=O)c2cnc(N3CCNCC3)nc21	7.57% (inactive)
CC1(C)CO[C@@H](CC(=O)O)CN1	6.23% (inactive)
CCCCC(CC)COC(=O)c1ccccc1O (stereo not given)	7.84% (inactive)
CCN(CC)C(=O)Nc1ccc(OCC(O)CNC(C)(C)C)c(C(C)=O)c1 (stereo not given)	6.96% (inactive)
C[C@@H]1CC[C@@]2(OC1)O[C@H]1C[C@H]3[C@@H]4CC[C@H]5C[C@@H](O)CC[C@]5(C)[C@H]4CC(=O)[C@]3(C)[C@H]1[C@@H]2C	6.44% [at 4.84 µM] (inactive)
C[C@@H]1CN(c2c(F)c(F)c3c(=O)c(C(=O)O)cn(C4CC4)c3c2F)C[C@H](C)N1	5.71% [at 16.1 µM] (inactive)
Cc1ccc(C(C)C)cc2c(C)ccc1-2	3.44% (inactive)
Cc1cc(O)cc2c1O[C@](C)(CCC[C@H](C)CCC[C@H](C)CCCC(C)C)CC2	-2.24% (inactive)
COc1ccc(S(=O)(=O)Nc2nnc(CC(C)C)s2)cc1	-12.4% (inactive)
CCCCN1CCCC[C@H]1C(=O)Nc1c(C)cccc1C	-2.79% (inactive)
CC(=O)CCC(=O)O	7.78% (inactive)

Compound	activity change, negative = cytotoxic
CN(C)CC[C@@H](c1ccc(Cl)cc1)c1ccccn1	4.46% (inactive)
NC(=O)NC(=O)Cc1ccccc1	-1.29% (inactive)
CC1=C(C/C=C(\C)CCC[C@H](C)CCC[C@H](C)CCCC(C)C)C(=O)c2ccccc2C1=O	-3.74% (inactive)
COc1ccccc1O	7.86% [at 92.7 µM] (inactive)
Nc1nc2c(ncn2CCC(CO)CO)c(=O)[nH]1	-2% (inactive)
N[C@H]1C(O)O[C@H](CO)[C@@H](O)[C@@H]1O (stereo not given in full)	12.2% (inactive)
C[C@@H](O)[C@H](N)C(=O)O	-3.68% [at 16.1 µM] (inactive)
CC1(C)[C@@H]2CC[C@@]1(C)C(=O)C2	1.32% (inactive)
C[C@@H]1CCN(C(=O)[C@H](CCCN=C(N)N)NS(=O)(=O)c2cccc3c2NC[C@H](C)C3)[C@@H](C(=O)O)C1	6.53% (inactive)
Nc1ccc(S(=O)(=O)Nc2ccccc2)cc1	3.97% (inactive)
Oc1cccc(O)c1	7.63% (inactive)
NCCNCCNCCNCCN	-0.844% [at 9.22 µM] (inactive)
C[C@H](N)[C@H](O)c1cccc(O)c1	9.42% (inactive)
O=C(Oc1ccccc1C(=O)O)c1ccccc1O	-2.74% (inactive)
Nc1ccc(S(=O)(=O)NC(=O)c2ccccc2)cc1	-9.63% (inactive)
Cc1cc2nc3c(=O)[nH]c(=O)nc-3n(C[C@H](O)[C@H](O)[C@H](O)CO)c2cc1C	2% [at 16.1 µM] (inactive)
O=C1O[C@H]([C@@H](O)CO)C(O)=C1O	6.71% (inactive)
